From the supplement of paper PMC13380429
A number with no mark means an inactive call.

Test system: Vero E6 infected with SARS-CoV-2
Assay: inhibition of SARS-CoV-2 cytopathic effect; higher = more antiviral protection, active = above 15
Conditions: 48 h

Row | Compound | inhibition of SARS-CoV-2 cytopathic effect (1 nM) | inhibition of SARS-CoV-2 cytopathic effect (8.33 nM) | inhibition of SARS-CoV-2 cytopathic effect (100 nM) | inhibition of SARS-CoV-2 cytopathic effect (833.33 nM) | inhibition of SARS-CoV-2 cytopathic effect (10000 nM)
1 | O=C1[C@H](Cc2ccc(O)cc2)N2C(=O)CCN(C(=O)NCc3ccccc3)[C@H]2CN1Cc1cccc2ccccc12 | -0.18% | 0.82% | 2.23% | 1.89% | -3.36%
2 | CC(C)c1cc(C(C)C)c(CC(=O)NS(=O)(=O)Oc2c(C(C)C)cccc2C(C)C)c(C(C)C)c1 [avasimibe] | -2.41% | 1.3% | -0.91% | -2.68% | -1.52%
3 | O=C(O)CCc1c[nH]c2ccccc12 | 0.05% | -0.38% | -1.18% | -0.72% | -0.06%
4 | O=C1Nc2ccccc2C2(CCN(CCc3ccc(C(F)(F)F)cc3)CC2)O1 | -1.89% | -4.51% | -1.41% | -2.49% | -3.73%
5 | CCCCOC(=O)c1ccc(N)cc1 [butamben] | 3.03% | 2.87% | 2.37% | 6.53% | 2.78%
6 | COc1ccc(/C=C/C(=O)/C=C(O)/C=C/c2ccc(OC)c(OC)c2)cc1OC | 1.2% | -0.13% | 3.36% | 5.15% | 19.7% (active)
7 | O=[N+]([O-])c1ccc2nc(COCc3nc4ccc([N+](=O)[O-])cc4[nH]3)[nH]c2c1 | -1.36% | -1.65% | -4.45% | 0.4% | -0.17%
